Many of the other results were omitted from the sample, so hits are more common in it than they were.
miR-122 inh = miR-122 sensor activation. AID 623901. 340,000 tested, 0.14% active. activation, % at 12.5 µM. Huh7 psiCHECK-miR122 Renilla luciferase sensor, 48 h;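 active = mean activation of 30% or more, with every replicate also reaching 30%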;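 note: 0% = median of neutral control wells and 100% = median of positive control wells; higher luciferase signal means stronger suppression of miR-122 activity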
* = called active by the depositor.

SMILES	miR-122 inh
CNC[C@H]1Oc2cc(C#CC(C)C)ccc2S(=O)(=O)N([C@@H](C)CO)C[C@@H]1C	-6.7
C[C@@H]1CN([C@@H](C)CO)C(=O)c2cc(C3=CCCCC3)cnc2O[C@H]1CN(C)Cc1ccccc1C(=O)O	1.8
Cc1onc(C(=O)N2CCN(C(c3ccccc3)c3ccccc3)CC2)c1[N+](=O)[O-]	30.5*
Cc1ccc(N(Cc2ccco2)C(=O)c2ccc(N3CCCCC3)c([N+](=O)[O-])c2)cc1	-164.5
C[C@H](CO)N1C[C@H](C)[C@@H](CN(C)Cc2ccc(Oc3ccccc3)cc2)Oc2ncc(-c3cccnc3)cc2C1=O	0.2
C[C@H](CO)N1C[C@H](C)[C@H](CN(C)S(C)(=O)=O)Oc2cc(C#Cc3ccc(F)cc3)ccc2S1(=O)=O	4.9
O=C(c1ccc(F)cc1)N1C[C@H]2[C@@H](c3ccccc31)[C@@H](CO)N2C(=O)c1ccc(F)cc1	-364.1
C[C@@H]1CN([C@@H](C)CO)C(=O)c2cc(-c3cccc(F)c3)cnc2O[C@H]1CN(C)CC1CCCC1	9.6
C[C@H](CO)N1C[C@H](C)[C@H](CN(C)C(=O)Nc2cccc3ccccc23)Oc2ncc(-c3cc4ccccc4o3)cc2C1=O	3.4
COc1ccc(C(=O)C2CCCN(Cc3cccn3-c3ccccn3)C2)c(OC)c1 (configuration not stated)	59.6*
COCC(=O)Nc1ccc2c(c1)C(=O)N(C)[C@@H]1CC[C@H](CC(=O)NCCCN(C)C)O[C@H]1CO2	45.0*
CCCC#Cc1cnc2c(c1)C(=O)N([C@@H](C)CO)C[C@H](C)[C@@H](CN(C)Cc1ccccc1)O2	8.5
CO[C@@H]1CN(C)C(=O)c2ccc(NC(=O)Nc3ccc(F)cc3)cc2OC[C@H](C)NC[C@H]1C	-2.6
FC(F)(F)c1cnc(N2CCCN(C(=S)Nc3ccccc3)CC2)c(Cl)c1	37.1*
C[C@@H]1CN([C@H](C)CO)C(=O)c2cc(C#Cc3ccccn3)cnc2O[C@@H]1CN(C)C(=O)CCN1CCCCC1	0.6
COc1ccc(-c2ccc3c(c2)O[C@H](CN(C)C(=O)c2ccccc2F)[C@H](C)CN([C@H](C)CO)S3(=O)=O)cc1	3.5
CCCN(C)C[C@H]1Oc2cc(C#CC(C)C)ccc2S(=O)(=O)N([C@@H](C)CO)C[C@H]1C	-29.3
COc1cccc(C#Cc2cnc3c(c2)C(=O)N([C@H](C)CO)C[C@H](C)[C@@H](CN(C)C(=O)C2CCCCC2)O3)c1	-7.0
C/C=C/c1ccc2c(c1)O[C@H](CN(C)C(=O)CC1CC1)[C@@H](C)CN([C@@H](C)CO)S2(=O)=O	-4.0
C[C@@H]1CN([C@H](C)CO)C(=O)c2cc(C#CC3(O)CCCC3)cnc2O[C@H]1CN(C)S(=O)(=O)c1cccc(F)c1	6.0
CNC(=O)C[C@@H]1CC[C@@H]2[C@@H](COc3ccc(NC(=O)c4ccccc4F)cc3C(=O)N2C)O1	53.3*
C[C@H](CO)N1C[C@H](C)[C@@H](CN(C)C(=O)CC2CC2)Oc2cc(-c3ccccc3)ccc2S1(=O)=O	-32.5
COc1cccc(N2CCN(C(=S)Nc3cccc(C)c3)CC2)c1	-120.7
CCC(=O)Nc1ccc2c(c1)OC[C@H](C)NC[C@H](C)[C@H](OC)CN(C)C2=O	-1.5
COc1ccc(CN(C)C[C@@H]2Oc3ccc(NC(=O)C4CCCCC4)cc3CC(=O)N([C@@H](C)CO)C[C@H]2C)cc1	1.5
SMILES	miR-122 inh
Cc1cc(C(=O)N/N=C/c2cc(Br)ccc2OC(=O)c2ccccc2)n[nH]1	32.5*
COCC(=O)Nc1ccc2c(c1)C(=O)N(C)[C@H]1CC[C@@H](CC(=O)O)O[C@H]1CO2	-262.5
C[C@H]1CN([C@@H](C)CO)C(=O)c2cc(-c3cccnc3)cnc2O[C@H]1CN(C)S(C)(=O)=O	0.1
COc1ccc(S(=O)(=O)N(C)C[C@@H]2Oc3ncc(/C=C/c4ccccc4)cc3C(=O)N([C@@H](C)CO)C[C@@H]2C)cc1	42.2*
C[C@H](CO)N1C[C@H](C)[C@@H](CN(C)C(=O)c2ccccn2)Oc2ncc(-c3cccc(F)c3)cc2C1=O	-5.6
C[C@H]1CN([C@@H](C)CO)S(=O)(=O)c2ccc(C#CC(C)(C)O)cc2O[C@H]1CN(C)C(=O)C1CCC1	4.9
CNC(=O)C[C@@H]1CC[C@@H]2[C@H](COc3ccc(NC(=O)Nc4cccc(C)c4)cc3C(=O)N2C)O1	46.7*
COc1ccccc1-c1ccc2c(c1)O[C@@H](CN(C)C(C)=O)[C@H](C)CN([C@@H](C)CO)S2(=O)=O	1.2
COCC#Cc1cnc2c(c1)C(=O)N([C@H](C)CO)C[C@@H](C)[C@H](CN(C)C(=O)Nc1ccc(OC)cc1)O2	5.8
C[C@H](CO)N1C[C@H](C)[C@@H](CN(C)C(=O)C2CCOCC2)Oc2ncc(-c3cccc(F)c3)cc2C1=O	-5.5
C[C@H](CO)N1C[C@H](C)[C@H](CN(C)S(C)(=O)=O)Oc2ncc(-c3cccnc3)cc2C1=O	-6.5
C[C@@H]1CN([C@@H](C)CO)S(=O)(=O)c2ccc(-c3cncnc3)cc2O[C@@H]1CN(C)C(=O)Cc1cccnc1	-10.4
COCC(=O)Nc1ccc2c(c1)C(=O)N(C)C[C@H](OC)[C@H](C)CN(C(=O)COC)[C@@H](C)CO2	-2.5
O=C(c1cc([N+](=O)[O-])ccc1N1CCOCC1)N1CCN(c2ccccc2)CC1	-90.3
COCC#Cc1ccc2c(c1)O[C@H](CN(C)C(C)=O)[C@H](C)CN([C@@H](C)CO)S2(=O)=O	1.2
C[C@@H]1CN([C@@H](C)CO)S(=O)(=O)c2ccc(-c3cncnc3)cc2O[C@H]1CN(C)C(=O)Cc1cccnc1	-1.0
CN(C)C(=O)c1ccc(-c2ccc([C@H]3[C@@H](CO)N4CCCCN(C(=O)C5CCCC5)C[C@@H]34)cc2)cc1	30.2*
C[C@H](CO)N1C[C@H](C)[C@H](CN(C)C(=O)c2cccc(F)c2)Oc2ncc(-c3cccc(F)c3)cc2C1=O	-3.3
CNC(=O)C[C@@H]1CC[C@H]2[C@@H](COc3ccc(NC(=O)NC(C)C)cc3C(=O)N2C)O1	70.0*
CCCNC(=O)N1[C@@H]2CN(C(=O)c3ccccc3)c3ccccc3[C@@H]2[C@@H]1CO	35.9*
C[C@H](CO)N1C[C@H](C)[C@@H](CN(C)C(=O)c2cccc(F)c2)Oc2ncc(-c3cccc(F)c3)cc2C1=O	2.4
C[C@@H]1CN([C@H](C)CO)C(=O)c2cc(-c3cccnc3)cnc2O[C@H]1CN(C)Cc1ccc(Oc2ccccc2)cc1	-0.4
C[C@@H]1CN([C@@H](C)CO)C(=O)c2cc(-c3ccccc3F)cnc2O[C@@H]1CN(C)C(=O)C1CCCCC1	-11.4
Cc1ccccc1NC(=O)Nc1ccc2c(c1)C(=O)N(C)[C@H]1CC[C@@H](CC(=O)NCC3CC3)O[C@H]1CO2	-217.8
C[C@H](CO)N1C[C@H](C)[C@H](CN(C)S(=O)(=O)c2cccc(F)c2)Oc2ncc(C#CC3(O)CCCC3)cc2C1=O	7.2
SMILES	miR-122 inh
C[C@@H]1CN([C@@H](C)CO)C(=O)c2cc(-c3ccc(C#N)cc3)cnc2O[C@@H]1CN(C)CC1CCOCC1	7.0
O=C(Nc1nc2ccc(S(=O)(=O)N3CCCC3)cc2s1)C1CCCCC1	-130.4
C[C@H]1CN([C@@H](C)CO)S(=O)(=O)c2ccc(C#Cc3ccccc3)cc2O[C@H]1CN(C)S(=O)(=O)c1ccccc1F	4.0
CNC[C@@H]1Oc2cc(C#CC3CCCCC3)ccc2S(=O)(=O)N([C@@H](C)CO)C[C@@H]1C	51.3*
CN1C(=O)c2cc(NC(=O)NCc3ccccc3)ccc2OC[C@@H]2O[C@H](CC(=O)NCC3CCCCC3)CC[C@@H]21	-173.3
C[C@@H]1CN([C@@H](C)CO)C(=O)c2cc(-c3cncnc3)cnc2O[C@H]1CN(C)Cc1ccccc1	-4.2

Screens from PubChem BioAssay.
